Screening data as filed in PubChem.
D2 antag = antagonizes the human D2 dopamine receptor; 2% of 340,000 active; HEK293 TREx D2 cells, calcium flux, dopamine EC80; inhibition, % at 10 µM; in the data active = inhibition above about 30%; inactive = below that, where a call was filed
Target sequence (P14416 whole entry, looked up): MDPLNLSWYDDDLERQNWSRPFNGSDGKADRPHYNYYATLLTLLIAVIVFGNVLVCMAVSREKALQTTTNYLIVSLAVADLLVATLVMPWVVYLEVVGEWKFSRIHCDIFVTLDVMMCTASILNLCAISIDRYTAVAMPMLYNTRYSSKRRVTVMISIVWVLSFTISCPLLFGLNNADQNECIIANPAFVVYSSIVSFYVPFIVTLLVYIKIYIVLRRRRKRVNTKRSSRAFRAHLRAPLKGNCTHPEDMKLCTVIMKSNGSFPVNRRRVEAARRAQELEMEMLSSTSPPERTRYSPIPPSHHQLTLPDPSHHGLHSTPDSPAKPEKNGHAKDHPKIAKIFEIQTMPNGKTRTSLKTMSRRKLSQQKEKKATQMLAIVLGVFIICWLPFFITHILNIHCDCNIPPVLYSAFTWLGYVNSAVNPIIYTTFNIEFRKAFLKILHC
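Overnight-induced (tetracycline, 30 C) HEK293 T-REx cells carrying force-coupled D2 receive a no-wash calcium dye, then compound, then EC80 dopamine at 180 s; signals are read kinetically throughout.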
D2 ag-1 = human D2 receptor agonism in beta-arrestin assay; P14416; DiscoveRx PathHunter D2 beta-arrestin, luminescence, 90 min; 100% = 57 uM dopamine signal; activation, % (test concentration not listed); 0.084% of 360,000 active; AID 624465; in the data active = activation above about 40%; inconclusive = between about 15% and that limit
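Agonist mode: compounds alone added to overnight-plated D2 PathHunter cells for 90 min at 37 C, with 57 uM final dopamine (EC100) defining full response. Beta-arrestin recruitment detected by chemiluminescent reagent, read after 1 h at ambient temperature.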
D2 ag-2 = activates the human D2 dopamine receptor | activation, % at 2 µM | AID 485358 | 0.53% of 340,000 active | P14416 | HEK293 T-REx D2 cells, calcium flux agonist mode;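 active = activation over 3 SD above normal in the single-dose calcium agonist read, cut at about 30% in these data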
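HEK293 Trex D2 cells, tetracycline-induced, o/n 30 C 5% CO2; no-wash Ca dye, RT 30–90 min; 10-cycle baseline, 23 nl cpd added, kinetic Ca read 180 s; agonist hits = positive Ca response.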
D2 PAM-1 = positively modulates the human D2 dopamine receptor allosterically; HEK293 T-REx D2, calcium flux, EC20 dopamine potentiation; potentiation, % at 10 µM; 0.34% of 340,000 active; AID 485347;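 active = potentiation over 3 SD above the plate norm, cut at about 30% in these data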
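Using a no-wash calcium dye in inducible, force-coupled HEK293 Trex cells expressing D2, we tracked fluorescence each second for 180 s after compound, then for 180 s after EC20 dopamine to detect augmented signalling.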
D2 PAM-2 = potentiates the human D2 dopamine receptor allosterically. potentiation, % (concentration not given with the values). AID 624464. 0.23% of 360,000 active. DiscoveRx D2 beta-arrestin cells, luminescence, 90 min; 100% = 57 uM dopamine signal; in the data active = potentiation above about 50%; inconclusive = mostly about 30% to 49%
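D2 cells co-treated with compound plus 50 nM dopamine (EC20) for 90 min at 37 deg C to detect potentiation. Beta-arrestin recruitment was read as enzyme-fragment luminescence after 1 h at ambient temperature. Full response was set by 57 uM dopamine.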
Large screens that a line does not name were inactive. This is a sample that favours compounds with a hit; in the whole collection about 2.4% have one here.

CC(=O)N1CCc2cc(CNS(=O)(=O)c3ccc(F)cc3)ccc21	none (no result: D2 antag, D2 ag-1, D2 PAM-2)
COc1ccc(N2C(=O)C(CC(=O)Nc3ccc(F)cc3)N(Cc3ccc4c(c3)OCO4)C2=O)cc1 (stereo unspecified)	none (no result: D2 antag, D2 ag-1, D2 PAM-2)
Cc1cc(C)cc(-n2c(SCC(=O)Nc3ccccc3)nc3c(oc4ccccc43)c2=O)c1	none (no result: D2 antag, D2 ag-1, D2 PAM-2)
CCCSc1nnc2c(n1)OC(c1ccc(Br)s1)Nc1ccccc1-2 (stereo unspecified)	none (no result: D2 antag, D2 ag-1, D2 PAM-2)
CC(C)c1nn2c(=O)cc(COC(=O)c3cccc(NC(=O)c4ccccc4F)c3)nc2s1	none (no result: D2 antag, D2 ag-1, D2 PAM-2)
O=C(NC(Nc1nc2ccc([N+](=O)[O-])cc2s1)(C(F)(F)F)C(F)(F)F)c1ccccc1Cl	none
CC1CCCCN1C(=O)c1ccc2c(c1)N(Cc1ccc(Cl)cc1)C(=O)c1ccccc1S2=O (stereo unspecified)	none (no result: D2 antag, D2 ag-1, D2 PAM-2)
CC(NC(=O)c1cccc(S(=O)(=O)N2CCN(Cc3ccccc3)CC2)c1)c1ccc(Cl)cc1 (stereo unspecified)	D2 antag 36
Cn1cc(CC(=O)NCCN2CCOCC2)c2ccccc21	D2 PAM-1 39.3
Cc1ccc2[nH]c3c(N4CCN(Cc5ccccc5)CC4)ncnc3c2c1	D2 antag 39
C=C(C)[C@@H]1CC[C@]2(C(=O)O)CC[C@]3(C)[C@H](CC[C@@H]4[C@@]5(C)CC[C@H](O)C(C)(C)[C@@H]5CC[C@]43C)[C@@H]12	D2 antag 36
Cc1ccc2c(=O)cc(C(=O)Nc3ccc(S(=O)(=O)Nc4ncccn4)cc3)oc2c1C	none (no result: D2 antag, D2 ag-1, D2 ag-2, D2 PAM-2)
Cc1ccc(OCC(O)Cn2c3ccccc3c3ccccc32)cc1 (stereo unspecified)	none
O=C(CSc1ccccn1)Nc1nonc1[N+](=O)[O-]	D2 ag-1 63.4
COc1ccc(Cl)cc1NC(=O)CN1C(=O)CSc2ccc(S(=O)(=O)N3CCCC3)cc21	none (no result: D2 antag, D2 ag-1, D2 PAM-2)
OC(COc1ccccc1)CN1CCC(Cc2ccccc2)CC1 (stereo unspecified)	D2 antag 74
O=[N+]([O-])c1cc([N+](=O)[O-])c(Oc2cc(F)ccc2F)cc1NN1CCCCC1	none
Cc1cc(C)cc(N2CC(c3nc(-c4cccc(Cl)c4)no3)CC2=O)c1 (stereo unspecified)	none (no result: D2 antag, D2 ag-1, D2 PAM-2)
Cc1ccc(-n2c3nc(=O)[nH]c(=O)c-3cc3c(C)nn(-c4ccccc4)c32)cc1C	none (no result: D2 antag, D2 ag-1, D2 PAM-2)
Nn1c(SCC(=O)N2CCCCCC2)nnc1-c1ccncc1	D2 antag 30.1
CCCCOc1ccc(CNC(=O)Cc2ccc(NC(=O)N3CCSc4ncccc43)cc2)cc1	none (no result: D2 antag, D2 ag-1, D2 PAM-2)
CCc1ccccc1NC(=S)NC1CC2CCCC(C1)N2Cc1cccs1 (stereo unspecified)	D2 antag 71.7
O=C1Nc2ccccc2CCc2ccccc21	D2 antag 36
COc1cc2c(C(=O)NCCCN3CCN(c4cccc(Cl)c4)CC3)cn(C)c(=O)c2cc1OC	none
Nc1c(C(=O)Nc2ccc(Cl)c(C(F)(F)F)c2)sc2nc(-c3ccncc3)ccc12	none (no result: D2 antag, D2 ag-1, D2 PAM-2)
CCc1ccc(CNC(=O)c2sc3ncccc3c2-n2c(C)ccc2C)cc1	none (no result: D2 antag, D2 ag-1, D2 PAM-2)
CCOc1ccc(C(C)NC(=S)NC2CCCCC2)cc1OCC (stereo unspecified)	D2 antag 41
Cc1cccc(-n2ncc(C(=O)NCc3ccccn3)c2C2CCN(C(=O)OC(C)(C)C)CC2)c1	none (no result: D2 antag, D2 ag-1, D2 PAM-2)
CCOc1cccc2sc(N(CCN(C)C)C(=O)/C=C/c3cccs3)nc12	D2 antag 66
CCOC(=O)c1ccc(NC(=O)CN2C(=O)c3cccnc3Sc3ccccc32)cc1	none (no result: D2 antag, D2 ag-1, D2 PAM-2)
CCn1c(CN2CCCCC2)nc2cc(S(=O)(=O)N3CCCCC3)ccc21	D2 antag 55
COCCCn1c(=O)c2sccc2n(Cc2cccc(C)c2)c1=O	D2 antag 41
C/C=C(/C)C(=O)OC1CC(C)(C)C[C@H]2C3=CC[C@@H]4[C@@]5(C)CCC(O[C@@H]6O[C@@H](C(=O)O)[C@@H](O)C(O[C@@H]7OC[C@H](O)[C@@H](O)[C@@H]7O[C@@H]7OC(CO)C(O)[C@@H](O)[C@@H]7O)C6O[C@@H]6OC(CO)C(O)C(O)C6O)[C@@](C)(CO)[C@@H]5CC[C@]4(C)[C@]3(C)CC(O)[C@@]12CO (stereo partly specified)	none (no result: D2 antag, D2 ag-2, D2 PAM-1)
CC(C)c1ccc(NC(=O)CN2C(=O)COc3ccc(S(=O)(=O)N4CCCCC4)cc32)cc1	none (no result: D2 antag, D2 ag-1, D2 PAM-2)
Cn1c(-c2ccc(Br)cc2)cnc1NCc1cccnc1	D2 antag 43
N#Cc1cnc(SCC(=O)Nc2ccccc2C(F)(F)F)nc1N	D2 antag 32
CCc1cccc(C)c1NC(=O)CSc1nc2ccccc2nc1Cc1ccccc1	none (no result: D2 antag, D2 ag-1, D2 PAM-2)
Cc1ccc(NC(=O)CS(=O)CC(=O)NC2CCN(Cc3ccccc3)CC2)c(C)c1 (stereo unspecified)	none
COc1ccc(N2CC3=C(C2=O)C(c2ccc(O)c(OC)c2)NC(=O)N3C)cc1 (stereo unspecified)	none (no result: D2 antag, D2 ag-1, D2 PAM-2)
CC1CC(C)CN(CCCNC(=O)CN2C(=O)CSc3ccc(S(=O)(=O)N4CCCCC4)cc32)C1 (stereo unspecified)	D2 antag 52
CSC1=NSC2=NC(=O)/C(=C\c3coc4ccccc4c3=O)C(=N)N12	D2 ag-2 110
COc1ccc(CNC(=O)C2CCN(c3nc4ccc(C)cc4[nH]3)CC2)cc1	none (no result: D2 antag, D2 ag-1, D2 PAM-2)
CC1(C)C(C=C(Cl)Cl)C1C(=O)N/N=C/c1ccccc1F (stereo unspecified)	D2 antag 60
COc1ccc(CCC(C)N2CCC(Oc3ccc(C(=O)N4CCCC4)cc3)CC2)cc1 (stereo unspecified)	D2 antag 30.4
Nc1nc(NCc2ccco2)nc(N2CCN(Cc3ccccc3)CC2)c1[N+](=O)[O-]	D2 antag 89
Cc1nn(Cc2ccc([N+](=O)[O-])cc2)c(=O)n1-c1c(F)cccc1F	D2 antag 36.9
Cc1cc(C(=O)N2CCc3ccccc32)n(-c2ccccc2)n1	D2 antag 37
COC(=O)c1ccccc1NC(=O)Nc1cccs1	D2 antag 37.9
COc1ccc(NC(=S)N2CCN(C(=O)c3ccco3)CC2)cc1	D2 antag 32
CSCSC1=C(C#N)C(c2ccc(Cl)cc2)C(C(C)=O)=C(C)N1 (stereo unspecified)	D2 antag 31.6 (no result: D2 ag-1, D2 PAM-2)
CCN(CC)CCNC(=O)C(=O)NCC1OCCN1S(=O)(=O)c1ccc([N+](=O)[O-])cc1 (stereo unspecified)	D2 PAM-2 50
COc1ccc(S(=O)(=O)N(C)C)cc1NC(=O)COC(=O)Cn1cnc2ccccc2c1=O	D2 antag 38
COc1cc(NC(=O)c2cccc3c(-c4cccnc4)coc23)cc(OC)c1OC	D2 ag-1 43.5 (no result: D2 antag, D2 ag-2, D2 PAM-1)
CCN1CCN(c2nc(Nc3ccccc3)nc(N)c2[N+](=O)[O-])CC1	D2 antag 84
Fc1cccc(Cc2noc(CN3CCC(c4ccncc4)CC3)n2)c1	D2 antag 53
CCc1ccc(CN(Cc2cn[nH]c2-c2ccc(OC)cc2)C(=O)Nc2cc(Cl)ccc2OC)cc1	none (no result: D2 antag, D2 ag-1, D2 PAM-2)
Oc1ccc(NCc2ccccc2OCc2ccccc2F)cc1	D2 PAM-2 115
Cc1cc(NC(=O)Cn2c(=O)oc3ccccc32)no1	D2 antag 32.7
COc1cccc(-c2csc(-c3c(N)c(C(=O)c4ccccc4)n4ccccc34)n2)c1	none (no result: D2 antag, D2 ag-1, D2 PAM-2)
CC(C)c1ccccc1OCCCN1CCCC1	D2 antag 65
